Measured values: PubChem BioAssay AID1159580 (chemical genetic matrix, 2015)
Values joined by “and” are separate entries in the source; they are usually repeats but may differ in a detail not shown here. Equal values may be shown once. About 2,000 (36%) of roughly 5,500 compounds were called active. Roughly 18% stayed inconclusive and do not appear here. Rule as the data show it: active = normalized growth mostly below about 0.91 (no sharp cut-off); inconclusive = no clear call, values can overlap the other calls; inactive = mostly above about 0.92. Some of the results follow. Where a SMILES comes first, the peptide text is derived from it. Bridges are numbered along the chain shown (N, C = ends). [ ]: non-standard residue; d: D form. The star is where a group is joined. Heptanoyl(6-Me) = CC(C)CCCCC(=O)*; Dab = NCC[CH](N)C(=O)O

Assay: chemical genetic growth profiling, strain panel (AID 1159580);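 also: tested at 20 µM; growth read once vehicle control cultures reached saturation at 30 °C; 1 = growth at the plate median or of vehicle wells; lower values mean less growth of the strain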
Conditions: S. cerevisiae deletion strains, growth OD
[1] = locus YHR030C, strain SLT2, stronger effect = lower value
[2] = locus YJL095W, strain BCK1, stronger effect = lower value
[3] = locus YJR066W, strain TOR1, stronger effect = lower value
[4] = locus YLR113W, strain HOG1, stronger effect = lower value
[5] = locus YNL183C, strain NPR1, stronger effect = lower value
[6] = locus YOR231W, strain MKK1, stronger effect = lower value
[7] = locus YPL256C, strain CLN2, stronger effect = lower value

Measured: normalized growth

O=C1CC[C@]23C=CC(=O)NCCCCNCCCNC(=O)/C=C/c4ccc(c2c4)O[C@@H]3C1
active: locus YHR013C, strain ard1, stronger effect = lower value 1.41 [resistant]
inactive: locus YAL021C, strain ccr4, stronger effect = lower value 1.02 | locus YAL026C, strain drs2, stronger effect = lower value 1.04 | locus YAL030W, strain snc1, stronger effect = lower value 1.01 | locus YBL061C, strain skt5, stronger effect = lower value 1.02 | locus YBR009C, strain hhf1, stronger effect = lower value 1.03 | locus YBR021W, strain FUR4, stronger effect = lower value 0.999 | locus YBR023C, strain chs3, stronger effect = lower value 1.02 | locus YBR171W, strain sec66, stronger effect = lower value 1.01 | locus YBR229C, strain ROT2, stronger effect = lower value 1.01 | locus YBR231C, strain swc5, stronger effect = lower value 1.01 | locus YBR279W, strain paf1, stronger effect = lower value 1 | locus YCL011C, strain gbp2, stronger effect = lower value 1 | locus YCL016C, strain dcc1, stronger effect = lower value 1.03 | locus YCL029C, strain bik1, stronger effect = lower value 0.997 | locus YCL061C, strain MRC1, stronger effect = lower value 1 | locus YCL069W, strain vba3, stronger effect = lower value 1.01 | locus YCR088W, strain abp1, stronger effect = lower value 1.02 | locus YDL005C, strain med2, stronger effect = lower value 1.02 | locus YDL035C, strain GPR1, stronger effect = lower value 1.05 | locus YDL040C, strain nat1, stronger effect = lower value 1 | locus YDL074C, strain BRE1, stronger effect = lower value 1.05 | locus YDL101C, strain DUN1, stronger effect = lower value 1 | locus YDL134C, strain PPH21, stronger effect = lower value 0.954 | locus YDL185W, strain tfp1, stronger effect = lower value 0.993 | locus YDL192W, strain arf1, stronger effect = lower value 1.02 | locus YDR001C, strain nth1, stronger effect = lower value 1.01 | locus YDR069C, strain doa4, stronger effect = lower value 1.03 | locus YDR101C, strain arx1, stronger effect = lower value 0.997 | locus YDR137W, strain rgp1, stronger effect = lower value 0.993 | locus YDR150W, strain NUM1, stronger effect = lower value 1.01 | locus YDR159W, strain sac3, stronger effect = lower value 1.03 | locus YDR162C, strain NBP2, stronger effect = lower value 1.02 | locus YDR195W, strain ref2 1.02 | locus YDR297W, strain sur2, stronger effect = lower value 1.01 | locus YDR318W, strain mcm21, stronger effect = lower value 1.01 | locus YDR334W, strain swr1, stronger effect = lower value 1.01 | locus YDR335W, strain msn5, stronger effect = lower value 1.03 | locus YDR388W, stronger effect = lower value 0.993 | locus YDR392W, strain spt3, stronger effect = lower value 1.01 | locus YDR502C, strain sam2, stronger effect = lower value 0.963 | locus YEL003W, strain gim4, stronger effect = lower value 1.01 | locus YEL037C, strain rad23, stronger effect = lower value 1.02 | locus YEL061C, strain CIN8 (second series), stronger effect = lower value 1.01 | locus YEL061C, strain CIN8, stronger effect = lower value 1.01 | locus YER015W, strain faa2, stronger effect = lower value 1.01 | locus YER016W, strain bim1, stronger effect = lower value 1.02 | locus YER110C, stronger effect = lower value 0.981 | locus YER111C, strain swi4, stronger effect = lower value 1.01 | locus YER155C, strain BEM2 (second series), stronger effect = lower value 1.01 | locus YER155C, strain BEM2, stronger effect = lower value 1.01 | locus YER167W, strain BCK2, stronger effect = lower value 1.02 | locus YFR010W, strain ubp6, stronger effect = lower value 1.02 | locus YGL078C, strain dbp3, stronger effect = lower value 0.987 | locus YGL086W, strain mad1, stronger effect = lower value 0.99 | locus YGL167C, strain pmr1, stronger effect = lower value 1.03 | locus YGL173C, strain kem1, stronger effect = lower value 1.02 | locus YGL227W, strain vid30, stronger effect = lower value 1.02 | locus YGL240W, strain doc1, stronger effect = lower value 1.02 | locus YGL248W, strain PDE1, stronger effect = lower value 1 | locus YGL253W, strain hxk2, stronger effect = lower value 1.02 | locus YGR135W, strain pre9, stronger effect = lower value 0.951 | locus YGR252W, strain gcn5, stronger effect = lower value 0.903 | locus YHR027C, strain rpn1, stronger effect = lower value 1 | [1] 1.05 | locus YHR079C, strain IRE1 (second series), stronger effect = lower value 0.995 | locus YHR079C, strain IRE1, stronger effect = lower value 1.04 | locus YHR094C, strain hxt1, stronger effect = lower value 0.993 | locus YHR129C, strain ARP1, stronger effect = lower value 1.01 | locus YHR142W, strain chs7, stronger effect = lower value 1.01 | locus YHR200W, strain rpn10, stronger effect = lower value 0.963 | locus YIL066C, strain RNR3, stronger effect = lower value 1.04 | locus YIL073C, strain SPO22, stronger effect = lower value 0.97 | locus YIL125W, strain kgd1, stronger effect = lower value 0.988 | locus YIR030C, strain dcg1, stronger effect = lower value 0.997 | locus YJL092W, strain hpr5, stronger effect = lower value 1.01 | locus YJL095W, strain BCK1 (second series), stronger effect = lower value 1.04 | [2] 1.01 and 1.04 | locus YJL115W, strain asf1, stronger effect = lower value 1.02 | locus YJL129C, strain trk1, stronger effect = lower value 1.01 | locus YJL134W, strain LCB3, stronger effect = lower value 1.01 | locus YJL154C, strain vps35, stronger effect = lower value 1.01 | locus YJL164C, strain tpk1, stronger effect = lower value 0.974 | locus YJL166W, strain qcr8, stronger effect = lower value 1.04 | locus YJL168C, strain set2, stronger effect = lower value 1 | locus YJL187C, strain SWE1 (second series), stronger effect = lower value 0.99 | locus YJR043C, strain POL32, stronger effect = lower value 1.04 | [3] 0.98 | locus YKL009W, strain mrt4, stronger effect = lower value 1.04 | locus YKL068W, stronger effect = lower value 0.993 | locus YKL085W, strain MDH1 (second series), stronger effect = lower value 0.997 | locus YKL085W, strain MDH1, stronger effect = lower value 0.997 | locus YKL160W, strain elf1, stronger effect = lower value 1.04 | locus YKR001C, strain vps1, stronger effect = lower value 0.977 | locus YKR026C, strain gcn3, stronger effect = lower value 1.01 | locus YKR091W, strain srl3, stronger effect = lower value 1.01 | locus YLL001W, strain dnm1, stronger effect = lower value 0.965 | locus YLL026W, stronger effect = lower value 1.01 | locus YLL041C, strain sdh2, stronger effect = lower value 1.01 | locus YLR027C, strain aat2, stronger effect = lower value 1.01 | locus YLR039C, strain RIC1, stronger effect = lower value 1.08 | locus YLR058C, strain SHM2, stronger effect = lower value 1.01 | locus YLR102C, strain apc9, stronger effect = lower value 0.985 | [4] 0.962 | locus YLR221C, strain rsa3, stronger effect = lower value 1.01 | locus YLR258W, strain gsy2, stronger effect = lower value 1.01 | locus YLR262C, strain YPT6 (second series), stronger effect = lower value 1 | locus YLR268W, strain sec22, stronger effect = lower value 1.01 | locus YLR320W, strain mms22, stronger effect = lower value 1.04 | locus YLR330W, strain CHS5, stronger effect = lower value 1.01 | locus YLR342W, strain FKS1 (second series), stronger effect = lower value 1.04 | locus YLR342W, strain FKS1, stronger effect = lower value 1 | locus YLR357W, strain rsc2, stronger effect = lower value 1.01 | locus YLR370C, strain arc18, stronger effect = lower value 1.02 | locus YLR371W, strain rom2, stronger effect = lower value 1 | locus YLR384C, strain iki3, stronger effect = lower value 1 | locus YLR418C, strain cdc73, stronger effect = lower value 0.959 | locus YML016C, strain PPZ1, stronger effect = lower value 1.01 | locus YML032C, strain rad52, stronger effect = lower value 0.993 | locus YML120C, strain ndi1, stronger effect = lower value 0.993 | locus YML124C, strain tub3, stronger effect = lower value 0.988 | locus YMR058W, strain fet3, stronger effect = lower value 1.02 | locus YMR078C, strain ctf18, stronger effect = lower value 0.986 | locus YMR125W, strain sto1, stronger effect = lower value 1 | locus YMR129W, stronger effect = lower value 1 | locus YMR205C, strain PFK2, stronger effect = lower value 1.01 | locus YMR223W, strain ubp8, stronger effect = lower value 0.969 | locus YMR231W, strain pep5, stronger effect = lower value 1.02 | locus YMR307W, strain GAS1, stronger effect = lower value 1.05 | locus YNL067W, strain RPL9B, stronger effect = lower value 0.976 | locus YNL071W, strain lat1, stronger effect = lower value 1.02 | locus YNL153C, strain GIM3, stronger effect = lower value 0.996 | [5] 0.99 | locus YNL209W, strain ssb2, stronger effect = lower value 1.01 | locus YNL233W, strain BNI4, stronger effect = lower value 0.998 | locus YNL248C, strain rpa49, stronger effect = lower value 1.03 | locus YNL250W, strain rad50, stronger effect = lower value 0.959 | locus YNL271C, strain bni1, stronger effect = lower value 0.999 | locus YNL298W, strain CLA4, stronger effect = lower value 0.997 | locus YNL307C, strain MCK1, stronger effect = lower value 0.983 | locus YNL322C, strain KRE1 (second series), stronger effect = lower value 1.01 | locus YNL322C, strain KRE1, stronger effect = lower value 1.01 | locus YNR049C, strain mso1, stronger effect = lower value 1.03 | locus YNR052C, strain pop2, stronger effect = lower value 0.972 | locus YOL006C, strain TOP1, stronger effect = lower value 1.09 | locus YOL012C, strain htz1 0.612 | locus YOL147C, strain pex11, stronger effect = lower value 0.99 | locus YOR001W, strain rrp6, stronger effect = lower value 1.03 | locus YOR061W, strain CKA2, stronger effect = lower value 1.02 | locus YOR069W, strain VPS5, stronger effect = lower value 1 | locus YOR070C, strain gyp1, stronger effect = lower value 1.02 | locus YOR080W, strain dia2, stronger effect = lower value 1.01 | locus YOR083W, strain WHI5, stronger effect = lower value 1.01 | locus YOR106W, strain vam3, stronger effect = lower value 1.01 | locus YOR136W, strain idh2, stronger effect = lower value 0.979 | locus YOR144C, strain elg1, stronger effect = lower value 0.987 | locus YOR184W, strain ser1, stronger effect = lower value 1.03 | [6] 1.03 | locus YOR265W, strain rbl2, stronger effect = lower value 0.991 | locus YOR270C, strain vph1, stronger effect = lower value 1.07 | locus YOR290C, strain snf2, stronger effect = lower value 1.01 | locus YOR316C, strain cot1, stronger effect = lower value 0.984 | locus YPL051W, strain arl3, stronger effect = lower value 1.02 | locus YPL055C, strain LGE1, stronger effect = lower value 1.04 | locus YPL078C, strain atp4, stronger effect = lower value 1.01 | locus YPL106C, strain sse1, stronger effect = lower value 1.06 | locus YPL240C, strain hsp82, stronger effect = lower value 1.01 | locus YPL241C, strain CIN2, stronger effect = lower value 1.01 | [7] 1.05 | locus YPR119W, strain clb2, stronger effect = lower value 0.992 | locus YPR141C, strain kar3, stronger effect = lower value 0.993 | locus YPR163C, strain tif3, stronger effect = lower value 0.99 | locus YPR167C, strain met16, stronger effect = lower value 0.985 | strain wtn01, stronger effect = lower value 0.99

CCC(C)C1NC(=O)C(CCN)NC(=O)C(NC(=O)C(CCN)NC(=O)C(NC(=O)C(CCN)NC(=O)CCCCC(C)C)C(C)O)CCNC(=O)C(C(C)O)NC(=O)C(CCN)NC(=O)C(CCN)NC(=O)C(C(C)CC)NC1=O (stereo unspecified) ({Heptanoyl(6-Me)}-[Dab]T[Dab][Dab][Dab]II[Dab][Dab]T; lactam 4-C; configuration not given here)
inactive: [1] 0.976 | [2] 0.985 | [3] 0.95 | [4] 0.967 | [5] 0.944 | [6] 0.971 | [7] 0.973
